Measurements as given in PubChem BioAssay (NCATS).
Records with an inconclusive call do not appear. Where a call stands in place of a potency, no number is given. Activity calls are given as the source filed them. The call rests on the fitted dose curve; in most records, active means well fitted curve in the direction sought with a large enough effect; inconclusive means small, poorly fitted or top-dose-only effect, or another doubt; inactive means no such curve, though single readings can be large; an effect the other way counts as inactive or inconclusive.

Experiment: NS1 protein of Zika virus - qHTS assay to identify small molecule inhibitors in human HEK 293 cells (AID 1347053); further: nearly all actives have a fitted effect of over 55% in size
Conditions: HEK293 ZIKV MR766 infection, NS1 TR-FRET, 24 h; series mostly up to 46.1 µM
Outline: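 In this cell-based screen, HEK 293 cultures received compound for one hour before Zika MR766 at MOI = 0.5. NS1 was quantified 24 hours later by TR-FRET, normalized to virus-free wells and infected wells.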

SMILES | Potency | activity change, negative = inhibition
CC(C)N=C(N)/N=C(\N)Nc1ccc(Cl)cc1 | inactive | –
Nc1ccc(C(=O)O)cc1 | inactive | –
CCCCOc1ccc(OCCCN2CCOCC2)cc1 | inactive | –
Cc1ccc(Nc2c(F)cccc2Cl)c(CC(=O)O)c1 | inactive | –
Oc1cc(O)c2c(c1)O[C@H](c1ccc(O)c(O)c1)[C@H](O)C2 | inactive | –
NC[C@H]1O[C@H](O[C@H]2[C@H](O[C@@H]3O[C@H](CO)[C@@H](O)[C@H]3O)C(O)[C@H](N)C[C@@H]2N)[C@H](N)[C@@H](O)[C@@H]1O (stereo not given in full) | – | -23.8% [at 9.2 µM] (inactive)
COc1cc(/C=C/C(=O)O[C@H]2CC[C@]34C[C@]35CC[C@]3(C)[C@@H]([C@H](C)CCC=C(C)C)CC[C@@]3(C)[C@@H]5CC[C@H]4C2(C)C)ccc1O | inactive | –
CC1(C)O[C@@H]2C[C@H]3[C@@H]4CCC5=CC(=O)CC[C@]5(C)[C@@]4(F)[C@@H](O)C[C@]3(C)[C@]2(C(=O)CCl)O1 | inactive | –
CNC(=O)CN(CCN(CCN(CC(=O)[O-])CC(=O)NC)CC(=O)[O-])CC(=O)[O-].O.[Gd+3] | inactive | –
Cc1c(N(C)CS(=O)(=O)O)c(=O)n(-c2ccccc2)n1C | inactive | –
CCOc1ccc(NC(=O)CC(C)O)cc1 (stereo not given) | inactive | –
C/C=C/c1ccc(OC)cc1 | inactive | –
OC[C@H]1O[C@H](O[C@]2(CCl)O[C@H](CCl)[C@@H](O)[C@@H]2O)[C@H](O)[C@@H](O)[C@H]1Cl | inactive | –
CCN(CC)CCNC(=O)COc1ccc(Cl)cc1 | inactive | –
Cc1cc(N)c2cc(NC(=O)Nc3ccc4nc(C)cc(N)c4c3)ccc2n1 | inactive | –
C[C@]12C=CC(=O)C=C1[C@@H](F)C[C@@H]1[C@@H]2[C@@H](O)C[C@@]2(C)[C@H]1CC[C@]2(O)C(=O)CO | inactive | –
NC(CS)C(=O)O (stereo not given) | inactive | –
CN1C(CCl)Nc2cc(Cl)c(S(N)(=O)=O)cc2S1(=O)=O (stereo not given) | inactive | –

SMILES | Potency | activity change, negative = inhibition
COc1cc2c(cc1OC)[C@@H]1CC(=O)[C@@H](CC(C)C)CN1CC2 | inactive | –
CC1(C)O[C@@H]2C[C@H]3[C@@H]4C[C@H](F)C5=CC(=O)C=C[C@]5(C)[C@H]4[C@@H](O)C[C@]3(C)[C@]2(C(=O)CO)O1 | inactive | –
CCCCC1=NC2(CCCC2)C(=O)N1Cc1ccc(-c2ccccc2-c2nn[nH]n2)cc1 | inactive | –
COc1cc(OC)cc(OC)c1 | inactive | –
CC(=O)OCC(=O)[C@@]1(O)[C@H](C)C[C@H]2[C@@H]3CCC4=CC(=O)C=C[C@]4(C)[C@@]3(F)[C@@H](O)C[C@@]21C | inactive | –
CCCCc1nc(Cl)c(CO)n1Cc1ccc(-c2ccccc2-c2nn[nH]n2)cc1 | inactive | –
C[C@@H](CN(C)C)CN1c2ccccc2Sc2ccccc21 | inactive | –
Cc1ccnc(NS(=O)(=O)c2ccc(N)cc2)n1 | inactive | –
CC(O)C(=O)O (stereo not given) | inactive | –
Nc1ccc(/C=C/c2ccc(N)cc2S(=O)(=O)O)c(S(=O)(=O)O)c1 | – | -8.83% [at 0.593 µM] (inactive)
COc1ccc(C2C(=O)c3ccccc3C2=O)cc1 | inactive | –
CCN(CC)C(=O)/C(C#N)=C/c1cc(O)c(O)c([N+](=O)[O-])c1 | inactive | –
Cc1cc2c(cc1CC(=O)c1sccc1S(=O)(=O)Nc1onc(C)c1Cl)OCO2 | inactive | –
CC(Cc1cccc(C(F)(F)F)c1)NCCOC(=O)c1ccccc1 (stereo not given) | inactive | –
CCN(CC)C(=O)N1CCN(C)CC1 | inactive | –
NCCC(O)(P(=O)(O)O)P(=O)(O)O | inactive | –
CN1CCN(CCCN2c3ccccc3Sc3ccc(S(=O)(=O)N(C)C)cc32)CC1 | inactive | –

Experiment: qHTS of pediatric cancer cell lines to identify multiple opportunities for drug repurposing: Primary screen for TC32 cells (AID 1347089); further: nearly all actives have a fitted effect of over 60% in size
Conditions: TC32 Ewing sarcoma viability, CellTiter-Glo luminescence, 48 h; series mostly up to 45.8 µM
Outline: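 In the primary qHTS, MIPE compounds were tested at 11 concentrations (0.78 nM to 46 µM) and NPC compounds at 8 (0.59 nM to 46 µM) on TC32 cells for 48 h. CellTiter-Glo luminescence gave viability.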

SMILES | Potency | activity change, negative = cytotoxic
CC(C)N=C(N)/N=C(\N)Nc1ccc(Cl)cc1 | inactive | –
Nc1ccc(C(=O)O)cc1 | inactive | –
CCCCOc1ccc(OCCCN2CCOCC2)cc1 | inactive | –
Cc1ccc(Nc2c(F)cccc2Cl)c(CC(=O)O)c1 | inactive | –
Oc1cc(O)c2c(c1)O[C@H](c1ccc(O)c(O)c1)[C@H](O)C2 | inactive | –
NC[C@H]1O[C@H](O[C@H]2[C@H](O[C@@H]3O[C@H](CO)[C@@H](O)[C@H]3O)C(O)[C@H](N)C[C@@H]2N)[C@H](N)[C@@H](O)[C@@H]1O (stereo not given in full) | – | 6.72% [at 9.17 µM] (inactive)
COc1cc(/C=C/C(=O)O[C@H]2CC[C@]34C[C@]35CC[C@]3(C)[C@@H]([C@H](C)CCC=C(C)C)CC[C@@]3(C)[C@@H]5CC[C@H]4C2(C)C)ccc1O | inactive | –
CC1(C)O[C@@H]2C[C@H]3[C@@H]4CCC5=CC(=O)CC[C@]5(C)[C@@]4(F)[C@@H](O)C[C@]3(C)[C@]2(C(=O)CCl)O1 | inactive | –
CNC(=O)CN(CCN(CCN(CC(=O)[O-])CC(=O)NC)CC(=O)[O-])CC(=O)[O-].O.[Gd+3] | inactive | –
Cc1c(N(C)CS(=O)(=O)O)c(=O)n(-c2ccccc2)n1C | inactive | –
CCOc1ccc(NC(=O)CC(C)O)cc1 (stereo not given) | inactive | –
C/C=C/c1ccc(OC)cc1 | inactive | –
OC[C@H]1O[C@H](O[C@]2(CCl)O[C@H](CCl)[C@@H](O)[C@@H]2O)[C@H](O)[C@@H](O)[C@H]1Cl | inactive | –
CCN(CC)CCNC(=O)COc1ccc(Cl)cc1 | inactive | –
Cc1cc(N)c2cc(NC(=O)Nc3ccc4nc(C)cc(N)c4c3)ccc2n1 | inactive | –
C[C@]12C=CC(=O)C=C1[C@@H](F)C[C@@H]1[C@@H]2[C@@H](O)C[C@@]2(C)[C@H]1CC[C@]2(O)C(=O)CO | inactive | –
NC(CS)C(=O)O (stereo not given) | inactive | –
CN1C(CCl)Nc2cc(Cl)c(S(N)(=O)=O)cc2S1(=O)=O (stereo not given) | inactive | –

SMILES | Potency | activity change, negative = cytotoxic
COc1cc2c(cc1OC)[C@@H]1CC(=O)[C@@H](CC(C)C)CN1CC2 | inactive | –
CC1(C)O[C@@H]2C[C@H]3[C@@H]4C[C@H](F)C5=CC(=O)C=C[C@]5(C)[C@H]4[C@@H](O)C[C@]3(C)[C@]2(C(=O)CO)O1 | inactive | –
CCCCC1=NC2(CCCC2)C(=O)N1Cc1ccc(-c2ccccc2-c2nn[nH]n2)cc1 | inactive | –
COc1cc(OC)cc(OC)c1 | inactive | –
CC(=O)OCC(=O)[C@@]1(O)[C@H](C)C[C@H]2[C@@H]3CCC4=CC(=O)C=C[C@]4(C)[C@@]3(F)[C@@H](O)C[C@@]21C | inactive | –
CCCCc1nc(Cl)c(CO)n1Cc1ccc(-c2ccccc2-c2nn[nH]n2)cc1 | inactive | –
C[C@@H](CN(C)C)CN1c2ccccc2Sc2ccccc21 | inactive | –
Cc1ccnc(NS(=O)(=O)c2ccc(N)cc2)n1 | inactive | –
CC(O)C(=O)O (stereo not given) | inactive | –
Nc1ccc(/C=C/c2ccc(N)cc2S(=O)(=O)O)c(S(=O)(=O)O)c1 | – | 14.3% [at 0.594 µM] (inactive)
COc1ccc(C2C(=O)c3ccccc3C2=O)cc1 | inactive | –
CCN(CC)C(=O)/C(C#N)=C/c1cc(O)c(O)c([N+](=O)[O-])c1 | inactive | –
Cc1cc2c(cc1CC(=O)c1sccc1S(=O)(=O)Nc1onc(C)c1Cl)OCO2 | inactive | –
CC(Cc1cccc(C(F)(F)F)c1)NCCOC(=O)c1ccccc1 (stereo not given) | inactive | –
CCN(CC)C(=O)N1CCN(C)CC1 | inactive | –
NCCC(O)(P(=O)(O)O)P(=O)(O)O | inactive | –
CN1CCN(CCCN2c3ccccc3Sc3ccc(S(=O)(=O)N(C)C)cc32)CC1 | inactive | –
